Molecules are shown by their SMILES. Out of some 1,200 compounds screened, about 140 (12%) were called active.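 The calls were made as follows: active = fitted curve falls past -35% activity change at a dose under twice the top valid dose, in every replicate test; inconclusive = replicate tests disagree on the call; inactive = the rest, including activity in the opposite direction.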 The list is a sample of the results.

The test is described as follows: restoration of mutant CFTR halide transport – FRT cells, YFP quenching, cherry-pick, dose response (AID 743402).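 Also: compounds act as correctors raising surface CFTR-F508del before acute activation.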 The note with it: FRT CFTR-F508del YFP iodide quenching, 24 h, channel opened with forskolin and a potentiator; series mostly up to 26 µM.
Regarding `C/C(=N\NC(=O)c1c(Cl)c(C)nn1C)c1ccc(NC(=O)C2CCC2)cc1`, the activity change, negative = more quenching (active) entry is “inactive”.

Consider `COc1ccc2c(c1)sc(N)[n+]2Cc1cc(C)cc2cccnc12`, for which the activity change, negative = more quenching (active) entry is “inactive”.

For the compound `CCN(CC)c1ccc(/C=N/NC(=O)c2ccco2)c(O)c1`, the activity change, negative = more quenching (active) result was “inactive”.

Consider `Cc1cc(N/N=C/c2ccccc2O)c2ccccc2n1`, for which the activity change, negative = more quenching (active) entry was “inactive”.

As for `Cc1ccccc1-c1nc(CS(=O)(=O)CC(=O)NCc2ccccc2)c(C)o1`, the activity change, negative = more quenching (active) result is “inactive”.

On to `Cc1ccc(-c2ccc3c(c2)O[C@H](CN(C)Cc2ccccn2)[C@@H](C)CN([C@H](C)CO)S3(=O)=O)cc1`, for which the activity change, negative = more quenching (active) entry was “inactive”.

As to `COc1ccc(S(=O)(=O)Nc2ccc3c(c2)C(=O)N([C@H](C)CO)C[C@@H](C)[C@@H](CN(C)Cc2ccc(Cl)c(Cl)c2)O3)cc1`, the activity change, negative = more quenching (active) entry is “inactive”.

Regarding `c1coc(-c2nc3ccccc3s2)c1`, the activity change, negative = more quenching (active) entry was “inactive”.

`Clc1ccc2c(c1)-c1ccccc1C1=NCCN12`: the activity change, negative = more quenching (active) entry was “inactive”.

In the case of `Cc1ccc(N(C)S(=O)(=O)c2ccc(-c3cnc(C4CC4)o3)cc2)cc1`, the activity change, negative = more quenching (active) entry was “inactive”.

For the compound `Cc1ccnc2c1ccc1cccnc12`, the activity change, negative = more quenching (active) result was “inactive”.

In the case of `Cc1ccc(COc2ccccc2-c2cc(C(=O)N/N=C/c3cccnc3)[nH]n2)cc1`, the activity change, negative = more quenching (active) result is “inactive”.

As for `CC(C)(C)c1cc(C(=O)NN)n(Cc2ccc(Cl)cc2Cl)n1`, the activity change, negative = more quenching (active) result was “inactive”.

For the compound `COc1ccccc1Nc1c2c(nc3ccccc13)CCC2`, the activity change, negative = more quenching (active) entry is “inactive”.

In the case of `CC(=NNC(=S)N1CC2CCC(CC2)C1)c1cnccn1`, the activity change, negative = more quenching (active) entry is “inactive”.

With `COc1cc(NC(=O)N2CCNC2=O)cc(C(=O)Nc2cccc(C(F)(F)F)c2)c1`, the activity change, negative = more quenching (active) entry was “inactive”.

As to `COc1ccc(-c2ccc3oc(-c4ccc(OC)cc4)c(C#CCO)c3c2)cc1`, the activity change, negative = more quenching (active) result was “inactive”.

Consider `COCCCN=C1NN=C(c2cc(C)n(Cc3ccco3)c2C)CS1`, for which the activity change, negative = more quenching (active) entry is “inactive”.

Take `CC(=O)N1CCc2c(sc(NC(=O)c3ccc4c(c3)OCCO4)c2C#N)C1`: the activity change, negative = more quenching (active) result was “inactive”.

Take `O=C(c1cccc(S(=O)(=O)N2CCN(c3ccc(F)cc3)CC2)c1)N1CCCC(C(F)(F)F)C1` (stereo not drawn): the activity change, negative = more quenching (active) entry is “inactive”.

In the case of `COc1ccccc1C(=O)NC(=S)/C=C1/N(C)c2ccccc2C1(C)C`, the activity change, negative = more quenching (active) result is “inactive”.

For `COc1cc2c(C#CCCO)c(-c3ccsc3)oc(=O)c2cc1OC`, the activity change, negative = more quenching (active) result is “inactive”.

In the case of `CC(=O)NC(c1ccc(C(C)C)cc1)c1ccc2cccnc2c1O` (stereo not drawn), the activity change, negative = more quenching (active) result was “inactive”.

Take `O=C(Nc1cccc(C2=NCCN2)c1)Nc1cccc(C2=NCCN2)c1`: the activity change, negative = more quenching (active) result is “inactive”.

Take `Cc1ccc2c(c1)CCCN2C(=O)CCc1nc2ccccc2c(=O)[nH]1`: the activity change, negative = more quenching (active) result is “inactive”.

With `COc1ccc2cc(CN(CC3CCCO3)C(=S)Nc3ccccc3)c(=O)[nH]c2c1` (stereo not drawn), the activity change, negative = more quenching (active) result was “inactive”.

For `COc1ccc(Nc2nc3cc(-c4sccc4C)sc3c(=O)n2C)cc1OC`, the activity change, negative = more quenching (active) result is “inactive”.

For the compound `Cc1ccc2cc(CN(CC3CCCO3)C(=S)Nc3ccccc3)c(=O)[nH]c2c1C` (stereo not drawn), the activity change, negative = more quenching (active) entry is “inactive”.

Turning to `CCOC(=O)N1CCC(NC(=O)c2ccc3c(c2)N=C(C)c2c(C)ccc(C)c2S3)CC1`, the activity change, negative = more quenching (active) entry is “inactive”.

On to `O=C(Nc1ccc(Br)cn1)c1cccc2ccccc12`, for which the activity change, negative = more quenching (active) result was “inactive”.

Regarding `Cc1cc2c(cc1S(=O)(=O)Nc1ccc(F)cc1)n(C)c(=O)c(=O)n2C`, the activity change, negative = more quenching (active) entry is “inactive”.

For the compound `CC(=O)Nc1ccc(S(=O)(=O)NC2=C(N3CCN(Cc4ccccc4)CC3)C(=O)c3ccccc3C2=O)cc1`, the activity change, negative = more quenching (active) entry was “inactive”.

As for `N#Cc1c(-c2ccc(F)cc2)c(-c2ccc(F)cc2)nn(CCO)c1=O`, the activity change, negative = more quenching (active) result is “inactive”.

Take `C[C@@H]1CN([C@H](C)CO)C(=O)c2cc(NS(=O)(=O)c3ccc(Cl)cc3)ccc2O[C@@H]1CN(C)Cc1ccc(-c2ccccc2)cc1`: the activity change, negative = more quenching (active) entry is “inactive”.

Regarding `COc1ccc2c3c([nH]c2c1)[C@H](CO)N(C(=O)C1CCOCC1)CC31CCN(Cc2cccc(F)c2)CC1`, the activity change, negative = more quenching (active) entry was “inactive”.

Take `Cc1cc(C(=O)N/N=C/c2ccc(N(C)C)cc2)c2ccccc2n1`: the activity change, negative = more quenching (active) entry is “inactive”.

Consider `NCC(=O)NNC(=O)OCC1c2ccccc2-c2ccccc21`, for which the activity change, negative = more quenching (active) entry is “inactive”.

As for `COc1ccc(OC)c(-c2cc(-c3cccnc3)nc(N)c2C#N)c1`, the activity change, negative = more quenching (active) result is “inactive”.

On to `COc1cccc(N=Nc2ccc3cccnc3c2O)c1`, for which the activity change, negative = more quenching (active) result is “inactive”.

Turning to `COc1cc(/C=C2/SC(=Nc3ccc(O)cc3)NC2=O)cc(OC)c1O`, the activity change, negative = more quenching (active) entry is “inactive”.

Regarding `O=C1NC(=Nc2ccc(O)cc2)S/C1=C/c1ccco1`, the activity change, negative = more quenching (active) result is “inactive”.

For `CC(=O)c1ccc(Nc2cc(C)nc3c(C)cc(C)cc23)cc1`, the activity change, negative = more quenching (active) result is “inactive”.

Regarding `COc1ccc(Nc2nc(-c3sc(C)nc3C)cs2)cc1`, the activity change, negative = more quenching (active) result is “inactive”.

Regarding `COc1ccc(-c2ccc3c(c2)[C@H]2[C@H](CCN2S(=O)(=O)c2ccc(OC)cc2)[C@@H](CO)N3C)cc1`, the activity change, negative = more quenching (active) entry is “inactive”.

For the compound `Cc1cccc(N2CCN(C(=O)c3c(-c4ccccc4)noc3C)CC2)c1C`, the activity change, negative = more quenching (active) result was “inactive”.

As to `C[C@@H]1CN([C@@H](C)CO)C(=O)c2cc(NS(=O)(=O)c3ccc(Cl)cc3)ccc2O[C@@H]1CN(C)Cc1ccc(C(F)(F)F)cc1`, the activity change, negative = more quenching (active) entry was “inactive”.

Regarding `Nc1[nH]c(C(=O)c2ccccc2)c(-c2ccccc2C(F)(F)F)c1C(=O)NCCc1c[nH]c2ccccc12`, the activity change, negative = more quenching (active) result is “inactive”.

As to `Cc1cc(C)c2nc(Cl)c(CN(Cc3ccco3)C(=O)Nc3ccccc3C)cc2c1`, the activity change, negative = more quenching (active) result is “inactive”.

`COc1ccc(-c2ccnc(-c3ccc(O)cc3)n2)cc1`: the activity change, negative = more quenching (active) result is “inactive”.

For `O=C(c1ccc(Br)cc1)c1cc([N+](=O)[O-])ccc1N1CCOCC1`, the activity change, negative = more quenching (active) result is “inactive”.

In the case of `COc1ccc([N+](=O)[O-])cc1Nc1c2ccccc2nc2ccccc12`, the activity change, negative = more quenching (active) entry was “inactive”.

Consider `COC(=O)/C=C/c1ccccc1S(=O)(=O)N(Cc1ccccc1)Cc1ccco1`, for which the activity change, negative = more quenching (active) entry was “inactive”.

Consider `NS(=O)(=O)c1ccc(S(=O)(=O)N(CCc2ccccc2)Cc2ccccn2)cc1`, for which the activity change, negative = more quenching (active) entry is “inactive”.

Regarding `CCN1CCN(c2cc(C)c3cc(NC(=O)c4ccc(OC)c(OC)c4)ccc3n2)CC1`, the activity change, negative = more quenching (active) entry was “inactive”.

As to `N=C1/C(=C/c2cccn2CCOc2ccccc2)C(=O)N=C2SC=C(c3ccccc3)N12`, the activity change, negative = more quenching (active) result was “inactive”.

With `O=C1C=C(NCCc2cc(Br)c(O)c(Br)c2)C(=O)c2ncccc21`, the activity change, negative = more quenching (active) entry was “inactive”.

For the compound `Nc1c(C(=O)c2ccco2)oc2ccccc12`, the activity change, negative = more quenching (active) entry was “inactive”.

As for `Nc1ccn(C2OC(CO)C(O)C2O)c(=O)n1` (stereo not drawn), the activity change, negative = more quenching (active) entry is “inactive”.

Turning to `O=C(CCCl)Nc1nc2c(s1)CCc1ccccc1-2`, the activity change, negative = more quenching (active) result was “inactive”.

Take `C[C@H]1CN([C@@H](C)CO)S(=O)(=O)c2ccc(C#CC3CCCCC3)cc2O[C@H]1CN(C)Cc1cccnc1`: the activity change, negative = more quenching (active) result is “inactive”.

Regarding `CCOC(=O)c1ccc(N2CCOCC2)c(NC(=O)c2c(-c3ccccc3)noc2C)c1`, the activity change, negative = more quenching (active) result was “inactive”.

In the case of `CCN(CC)c1ccc(/C=N/NC(=O)c2cnccn2)cc1`, the activity change, negative = more quenching (active) result is “inactive”.

For `COc1ccc(NC(=O)c2cc(S(=O)(=O)N3CCOCC3)ccc2C)cc1S(=O)(=O)N1CCOCC1`, the activity change, negative = more quenching (active) entry was “inactive”.

Values taken from PubChem BioAssay AID743402 (Broad Institute, 2014).
